HepG2 tox: counter-screen for TGF-b inhibitors: cytotoxicity in HepG2 cells; HepG2 CAGA-GFP viability, ATP luminescence, 18 h; Potency, µM (highest dose often 46.1 µM), for inactives: at the highest dose activity change, negative = cytotoxicity, most hits filed as cytotoxic; hit rate 0.76% among 410,000
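HepG2 CAGA-GFP cells (1000/well, DMEM with 1% FBS) received compound, then TGF-beta at 500 pg/mL final, and were incubated 18 hours at 37 degrees C. Viability was read by CellTiter-Glo luminescence. Media-only wells were set as complete cell-killing and DMSO as no toxicity.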
ATXN2 expr inh: inhibitors of ATXN2 expression; HEK-293 ATXN2-luciferase reporter, luminescence, 24 h; Potency, µM (highest dose often 57 µM), inactives show at the highest dose activity change, negative = inhibition, most hits filed as inhibitors; hit rate 0.72% among 360,000; further: on the % scale 0 is the no-effect control and ±100 the full control effect; nearly all actives have a fitted effect of over 55% in size
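qHTS (up to 57 uM final) was run with 24 h compound exposure of reporter cells at 37 °C. Each well was multiplexed: SteadyGlo luminescence measured ATXN2-luciferase expression after a fluorogenic Gly-Phe-AFC viability readout (25 uM final).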
HT1080 IDH1KD tx: kills HT-1080 cells with IDH1 knockdown | Potency, µM (top dose mostly 46.1 µM), without a hit: top-dose activity, negative = toxicity, hits mostly cytotoxic | hit rate 2% among 360,000 | HT-1080 IDH1 knockdown viability, ATP luminescence, 48 h;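 further: 0% = DMSO wells and -100% = cell-free medium wells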
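Luminescent ATP read-out (CellTiter-Glo, 10 min at room temperature) after 48 h compound exposure at 37 °C gave viability of IDH1-knockdown HT-1080 cells. Activity was normalised to DMSO and cell-free wells, then fitted as concentration-response curves.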
S2 tox: cell viability loss in ATXN counter-screen; S2 cells (HEK-293 line with an ATXN2-luciferase reporter) viability, CellTiter-Fluor protease fluorescence, 24 h; Potency, µM (top dose mostly 56.7 µM), most hits filed as cytotoxic; hit rate 0.49% among 400,000; further: nearly all actives have a fitted effect of over 40% in size
TGFb inhibitor: inhibitors of TGF-b signaling. AID 588855. Potency, µM (titrated, usually from 46.1 µM), for the others: top-dose activity, negative = inhibition, most hits filed as inhibitors. HepG2 CAGA-GFP TGF-b/SMAD3 reporter, GFP fluorescence, 18 h; TGF-beta stimulated, 500 pg/mL final. hit rate 1.2% among 410,000; further: on the % scale 0 is the no-effect control and ±100 the full control effect; nearly all actives have a fitted effect of over 65% in size
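Smad-responsive CAGA-GFP expression was quantified in HEPG2 cells exposed to compounds and 500 pg/mL final TGF-beta for 18 h at 37 degrees C; unstimulated wells defined full inhibition.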
HT1080NT lethal: kills 2HG-producing HT-1080-NT fibrosarcoma cells | AID 686970 | Potency, µM (titrated, usually from 46.1 µM), without a hit: at the top dose activity, negative = less viability, hits mostly cytotoxic | HT-1080-NT fibrosarcoma viability, CellTiter-Glo ATP luminescence, 48 h | hit rate 1.6% among 360,000;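 further: NT is the 2HG producing partner of a matched IDH1 knockdown line; 0% = DMSO-treated cells and -100% = media-only wells without cells; nearly all actives have a fitted effect of over 55% in size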
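Viability by CellTiter-Glo luminescence after 48 h compound exposure at 37C of HT-1080-NT cells (750/well, RPMI, 5% FBS). % activity scaled between DMSO wells and medium-only wells, then curve-fitted and categorized by curve class.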
Numbers without * were called inactive; i = inactive; ? = inconclusive; / = no result given; ! = not confirmed by another sample; [ ] = dose if it differs, or a comment. The list is not random: actives were taken first. Their share in the collection is about 3.8%. The call rests on the fitted dose curve; in most records, active means well fitted curve in the direction sought with a large enough effect; inconclusive means small, poorly fitted or top-dose-only effect, or another doubt; inactive means no such curve, though single readings can be large; an effect the other way counts as inactive or inconclusive. Potency means the concentration at half of the fitted maximal effect.

SMILES | HepG2 tox | ATXN2 expr inh | HT1080 IDH1KD tx | S2 tox | TGFb inhibitor | HT1080NT lethal
COCCNC(=S)N/N=C(\C)c1ccccc1OC | 0% | 3% | 6% | i | -9% | 19%
CC(=O)OC(/C(O)=C(\C#N)c1nc2ccccc2[nH]1)c1ccccc1 (configuration not stated) | -18% | -28% | ? | i | -10% | 8.9µM*
CCn1cc(C(=O)NCCCN2CCCC(C)C2)c(=O)c2cc(S(=O)(=O)N3CCc4ccccc4C3)ccc21 (configuration not stated) | -32% | ? | 21µM* | i | -29% | ?
CN1CCN(c2ccc(NC(=O)c3ccc(-c4ccc(Br)cc4)o3)cc2)CC1 | 22µM* | ? | 23µM* | ? | ? | 15µM*
Cc1cccc(NC(=S)N=Nc2c(O)[nH]c3ccccc23)c1 | -28% | ? | ? | ? | ? | ?
O=C(NCc1ccccn1)c1cnn(-c2nccc(-c3cccs3)n2)c1C1CC1 | / | / | / | i | / | /
CCc1nn2c(=O)cc(COC(=O)c3cccc(NC(=O)c4cccs4)c3)nc2s1 | -27% | / | / | / | -23% | /
Cc1ccc2c(c1)CN(CCNC(=O)c1n[nH]c3c1CCCC3)CC(C)O2 (configuration not stated) | / | / | / | i | / | /
C[C@@H]1CCCCO[C@@H](CN(C)Cc2ccc(Cl)c(Cl)c2)[C@@H](C)CN([C@H](C)CO)C(=O)c2cc(NC(=O)CCC(F)(F)F)ccc2O1 | -25% | ? | ? | ? | ? | ?
O=C(COc1ccccc1C(=O)NCc1ccccc1)Nc1ccc(Br)cc1 | -49% | / | / | / | ? | /
Cc1ccc(-n2c(-c3ccccc3)c[n+]3c2CCc2ccccc2-3)c(C)c1 | -26% | ? | ? | i | ? | 23µM*
Cn1c(SCC(=O)N/N=C/c2ccc([N+](=O)[O-])s2)nnc1-c1ccccc1 | -75% | ? | 16µM* | ? | ? | 21µM*
O=C(Nc1ccc(F)cc1)C1C(c2ccccc2)C1(Cl)Cl (configuration not stated) | -31% | ? | -9% | ? | 16µM* | -14%
CN(C)C(=O)[C@@H]1C[C@@H](Sc2nc3ccccc3[nH]2)CN1Cc1ccnc2ccccc12 | / | / | / | i | / | /
CCOc1ccc(NC(=O)Cn2c(=O)n(Cc3ccco3)c(=O)c3ccc(C(=O)NC4CCCC4)cc32)cc1 | 0% | 6% | / | i | 14% | /
C[C@@H]1CC=C[C@H]2[C@H]1C(=O)N(Cc1ccccc1)[C@H]2c1ccc2ccccc2c1Br | 13µM* | ? | -16% | 28µM* | ? | -21%
CC(NC(CCc1ccccc1)C(=O)O)C(=O)N1C(=O)N(C)CC1C(=O)O (configuration not stated) | / | 12% | / | i | / | /
COc1ccccc1-c1c(-c2ccc(OCC(=O)NN)cc2O)n[nH]c1C(F)(F)F | -27% | 0% | -4% | i | -14% | -6%
COc1ccc(/C=C/C(=O)NC(=S)NNC(=O)Cc2cccs2)cc1 | -7% | -12% | 16µM* | i | ? | 15µM*
COc1ccc(C(=O)Oc2c(CN3CCOCC3)cc(Cl)c3cccnc23)cc1 | 7.9µM* | ? | ? | ? | 10µM* | 21µM*
CC(C)Oc1ccc(C(=O)NCC2Cc3cc(Cl)cc(-c4ncccn4)c3O2)cc1 (configuration not stated) | / | / | / | i | / | /
COc1ccc2c(C)c(Cl)c(=O)oc2c1 | 0% | -8% | 14% | i | -1% | 8%
O=C(COC(=O)c1ccc2ccccc2n1)Nc1cccc(S(=O)(=O)NC2=NCCCCC2)c1 | -75% | / | -6% | i | -2% | -8%
Cc1nc(C(C)NC2CCN(c3cccc(NC(=O)c4ccncc4)c3)CC2)cs1 (configuration not stated) | / | / | / | i | / | /
Oc1ccc(/C=N/NC(=S)NCc2ccco2)cc1 | 1% | 1% | 14% | ? | 3% | 10%
SMILES | HepG2 tox | ATXN2 expr inh | HT1080 IDH1KD tx | S2 tox | TGFb inhibitor | HT1080NT lethal
O=C(N/N=C/c1ccccc1)c1ccc(CN2C(=O)c3cccc4cccc2c34)cc1 | -27% | -14% | ? | i | 0% | 21µM*
CCc1ccc(/C=C2/Sc3ccccc3N(CC(=O)NCCCN3CCOCC3)C2=O)cc1 | 18µM* | / | 0% | ? | ? | 8%
Cc1cc(NC(=O)NC2(C(F)(F)F)Oc3ccc(Cl)cc3O2)no1 (configuration not stated) | -49% | -33% | 10µM* | i | -6% | ?
Oc1ccc(C[C@H]2CN([C@@H](Cc3ccc(O)cc3)CN3CCC[C@@H]3CN3C(=S)NC[C@@H]3Cc3ccccc3)C(=S)N2CCc2ccccc2)cc1 | -24% | ? | ? | ? | ? | ?
CCOc1ccc2[nH]c(=O)c(CN(CCN3CCCC3)C(=S)Nc3ccccc3OCC)cc2c1 | 14µM* | -34% | ? | ? | 16µM* | ?
CCOc1ccc(S(=O)(=O)N2CCOCC2)cc1NC(=O)CSCc1ccc(C)cc1 | -8% | / | ? | ? | -5% | 8.2µM*
Cn1nc(C(F)(F)F)c(-c2ccc(Br)cc2)c1NC(=O)Nc1ccc(F)cc1F | -5% | ? | 18µM* | i | ? | ?
COc1ccc(C2CC(=O)NC(NC(=O)c3ccc(Br)cc3)=N2)c(OC)c1OC (configuration not stated) | 4% | / | / | / | -1% | /
Cc1ccc(C)c(N2CCN(C(=S)Nc3ccc4nc(N5CCN(C)CC5)cc(C)c4c3)CC2)c1 | 10µM* | ? | ? | i | ? | ?
CCCCC[n+]1cccc2c3ccccc3ccc21 | -8% | ? | 9.2µM* | i | ? | ?
CC(=O)Nc1cc(-c2ccc(N3CCN(C)CC3)cc2)cn2c(-c3ccc(F)c(Cl)c3)cnc12 | -99% | ? | 16µM* | / | ? | 21µM*
N#C/C(=C/c1ccco1)C(N)=S | -26% | -4% | 0% | i | -1% | ?
O=C(NCc1ccccc1)C1Nc2ccc(OC(F)(F)F)cc2C2C=CCC12 (configuration not stated) | -4% | -16% | 7% | i | ? | 4%
CCN(CC(=O)NCc1ccc(Cl)cc1)S(=O)(=O)c1ccc(F)cc1 | -1% | -6% | -1% | i | -1% | -16%
COc1cc(C(=O)NC2CCN(C)CC2)ccc1Nc1ncc2c(n1)N(C1CCCC1)CCC(=O)N2C(C)C | -48% | 6.1µM*! | ? | 28µM* | -2% | ?
CCn1c(=O)c(C(=O)NCCN2CCCCC2)c(O)c2ccccc21 | -27% | -16% | 18µM* | i | -10% | ?
COc1ccc(-n2cc(CNC3CCN(C)CC3)c(-c3cccc(F)c3)n2)cc1 | 11µM* | ? | 21µM* | i | ? | 21µM*
OCCNCc1ccc(-c2ccccc2)cc1 | -29% | ? | -11% | i | -32% | -7%

Screens: PubChem, National Center for Advancing Translational Sciences (NCATS)
